# Test results published in the supplement of paper PMC3334620.
# Whole data set: some 33,000 sequences, median “E-score (-0.5 to 0.5)” near -0.035, cut for the highest 2% near 0.35. This excerpt belongs to a sample that is enriched for the highest values.
# Target: T1, Pdr3 (UniProt P33200)
# T1 sequence: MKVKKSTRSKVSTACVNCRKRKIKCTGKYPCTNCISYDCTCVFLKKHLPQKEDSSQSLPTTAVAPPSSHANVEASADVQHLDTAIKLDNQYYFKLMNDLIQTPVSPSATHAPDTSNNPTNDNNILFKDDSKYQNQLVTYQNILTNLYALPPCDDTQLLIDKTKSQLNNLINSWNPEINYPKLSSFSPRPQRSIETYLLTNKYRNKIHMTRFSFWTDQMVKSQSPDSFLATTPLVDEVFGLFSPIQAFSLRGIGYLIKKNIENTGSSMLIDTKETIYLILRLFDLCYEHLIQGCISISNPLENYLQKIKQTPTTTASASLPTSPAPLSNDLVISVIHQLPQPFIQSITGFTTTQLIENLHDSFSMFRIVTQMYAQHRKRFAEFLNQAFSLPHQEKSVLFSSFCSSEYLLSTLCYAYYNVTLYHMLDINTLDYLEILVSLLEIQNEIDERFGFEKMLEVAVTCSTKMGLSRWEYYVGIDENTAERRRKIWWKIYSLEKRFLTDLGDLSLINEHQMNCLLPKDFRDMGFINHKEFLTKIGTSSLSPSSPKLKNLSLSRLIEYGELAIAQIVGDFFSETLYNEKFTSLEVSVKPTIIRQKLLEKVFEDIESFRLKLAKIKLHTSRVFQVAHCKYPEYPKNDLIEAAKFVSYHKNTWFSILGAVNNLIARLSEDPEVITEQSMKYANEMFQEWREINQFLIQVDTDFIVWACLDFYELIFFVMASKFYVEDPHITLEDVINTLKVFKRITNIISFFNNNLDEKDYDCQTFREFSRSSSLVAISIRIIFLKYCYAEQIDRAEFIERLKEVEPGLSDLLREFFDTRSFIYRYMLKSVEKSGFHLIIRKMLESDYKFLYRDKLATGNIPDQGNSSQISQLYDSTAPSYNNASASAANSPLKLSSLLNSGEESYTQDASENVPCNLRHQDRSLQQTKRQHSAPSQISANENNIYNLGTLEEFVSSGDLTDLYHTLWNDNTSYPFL
# Test: PBM E-score (8-mer binding enrichment) (E-score (-0.5 to 0.5)); higher = stronger / more preferred TF binding
# Conditions: protein concentration: 200 nM; construct: GST-full length
# Procedure: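 Universal 'all 10-mer' protein binding microarrays (Agilent AMADID 015681) probed with GST-tagged S. cerevisiae TFs (full-length or DBD) made by in vitro transcription/translation (PURExpress), about 100-200 nM. Bound TF was detected with fluorescent anti-GST. Each ungapped 8-mer (which stands for itself and its reverse complement) is scored by the PBM enrichment score (E-score), a modified Wilcoxon-Mann-Whitney statistic from -0.5 to +0.5, computed with the Universal PBM Analysis Suite. Scale: above 0.35 generally sequence-specific binding.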
row,Sequence,PBM E-score
1,ACCTGGCC,0.162
2,CCGCCCCG,0.435
3,AGGCAGCC,0.0506
4,ATCTGATA,-0.18
5,TACCGATA,0.0617
6,AATGCCGA,0.219
7,ATTTCCGC,0.413
8,AGGGAATC,0.00236
9,ACGGCGCC,0.243
10,CCCGGGGA,0.414
11,ATCGGACG,0.209
12,CCGGAAAA,0.44
13,CGATCCCG,0.361
14,CGGCTTGC,0.197
15,CCGGCCCA,-0.0155
16,GAGCGGAC,0.0792
17,ACCGGGCG,0.0259
18,TACGGACA,0.225
19,CCGGAATC,0.471
20,ATATCCGC,0.333
21,GCCCCGGC,0.163
22,GCACGGAA,0.451
23,ATATCCGA,0.346
24,ATCCGCGC,0.309
25,ATGGATAC,-0.0299

row,Sequence,PBM E-score
1,ACCGCGGC,0.399
2,AGCCGGAT,0.391
3,ATACAGCG,-0.116
4,CCGGGAGC,0.306
5,CATTCGGA,0.356
6,GGCGGAAA,0.361
7,CACCGCGG,0.452
8,ATTCCGTC,0.42
9,CTGCTCGA,-0.176
10,TACACGGA,0.3
11,ATGTCCGA,0.207
12,CGGAATTA,0.43
13,CCTGCAGA,-0.0209
14,CATTCCTC,0.0812
15,AAGCCGGG,0.262
16,GATTCCCC,0.0929
17,ATTCCTGC,0.221
18,AAACCCGG,0.401
19,AGGAGCCG,0.0342
20,GGACAATA,0.28
21,CGGAGATA,0.386
22,AGGTTAGA,-0.00179
23,CGTGCAGA,-0.148
24,AACGGACC,0.303
25,AACGGGAC,0.217

row,Sequence,PBM E-score
1,CACCCGTA,0.151
2,ATCGGATC,0.301
3,TCTCGGCA,0.217
4,AGGGATTC,-0.0434
5,CTTGCGGA,0.137
6,ATGGAAGA,-0.243
7,CCCGCGGC,0.488
8,GACGGAGA,0.322
9,CTAACGAA,-0.0337
10,ACTTCCTG,-0.121
11,ACGCCGGG,0.251
12,AAGCCGGT,0.199
13,CCACCGGC,0.204
14,AAATAGGT,-0.15
15,CCGGAGAA,0.385
16,GCGGGATA,0.322
17,ACTATGTA,-0.181
18,TAGGGGAA,-0.157
19,CACGGACA,0.355
20,CCATACCC,0.0565
21,ATTCCCTA,0.0152
22,AGGAAAGC,-0.105
23,ATATCGAT,0.104
24,TCTCGTCA,-0.0279
25,AAGACAAA,-0.103

row,Sequence,PBM E-score
1,AATTCCCG,0.298
2,TATCCCGA,0.305
3,ACGCGGAT,0.244
4,CCGGGTAA,0.397
5,CGCGGGAC,0.444
6,GCCGGGGA,0.2
7,ACAAGCCC,-0.157
8,CCTAGACG,0.012
9,CCGCCAGC,0.105
10,TTACGAAA,-0.0461
11,AGCCGGGC,0.137
12,TGCCGTAA,-0.187
13,AGGTCCGA,0.305
14,AGGAACAC,0.168
15,CTCGCGAG,0.192
16,CGCGCTAA,0.205
17,ACTCCGGC,0.315
18,AATTCCCC,0.203
19,ATCGGACC,0.313
20,AAGCCGGC,0.366
21,CGGATAAA,0.383
22,GCCCGGTA,0.102
23,ACGCAAGT,-0.255
24,AAGCGCGT,-0.113
25,CACTAGCG,-0.0368

row,Sequence,PBM E-score
1,GTAACCCA,0.0499
2,CCTACGGA,0.239
3,AGCGTGGG,-0.253
4,AAGTGTGT,-0.187
5,ACACGGAC,0.299
6,AGAAGCCG,0.213
7,CAGGAAAG,-0.278
8,TCCGCAGA,0.258
9,GTCTCTTA,0.0669
10,ACCATACG,-0.0138
11,ATCCGCCG,0.387
12,GCCGACGC,0.178
13,CATAAAGG,-0.0331
14,AATACGGA,0.351
15,TACTCAGA,-0.0418
16,CCGGGCCC,0.345
17,CCGGGAAG,0.359
18,GTCTTCAA,-0.189
19,CCAGTTCC,0.318
20,CGGGAAAG,0.281
21,AATCCGCC,0.17
22,CGGGAATC,0.334
23,CGGAGCAA,0.338
24,ACGGTGAA,-0.0181
25,ACATCCGA,0.259

row,Sequence,PBM E-score
1,GCTCCGAA,0.361
2,TCGCTTCA,-0.114
3,CGTGAGGA,-0.063
4,ACCGGGGG,0.0642
5,CGCCAGTA,0.00965
6,AGAGCATC,-0.0714
7,ACCGGCCG,0.35
8,ACTGGGCT,0.0297
9,TAGTTGGA,-0.0882
10,CGGAACCC,0.477
11,GACGGATA,0.251
12,ATCCAATG,-0.208
13,CCCGGCAA,0.286
14,CTCCCGGC,0.368
15,ACTGGGAC,-0.0292
16,AGCCGCGC,0.236
17,GATCGGAC,0.362
18,ATGCAGCA,0.00559
19,ACTTTGCA,0.00219
20,CCGGGAAA,0.344
21,ACATCTCG,-0.111
22,ACTTCCCG,0.291
23,ATGCAAGC,-0.0447
24,AAATCTAT,-0.00749
25,CCGGGGCA,0.235

row,Sequence,PBM E-score
1,ACAACCGC,0.202
2,ATGCTATA,-0.21
3,CCTTCCGA,0.323
4,CCTCTACC,-0.104
5,AAGCAGCG,0.017
6,GTGAAAGA,-0.0383
7,ACTAGGGA,-0.253
8,ACCGGAAC,0.474
9,GAATCACC,-0.027
10,GAGCGAAA,0.146
11,ACGGGATC,0.275
12,GGGCGTAC,-0.00965
13,TGCCGAAA,0.118
14,AACGGCTC,0.0795
15,AAAACTTC,-0.029
16,AGATTCCC,0.198
17,CCGGGCAC,0.364
18,GGGTTTGA,-0.0398
19,CTATCCAC,0.0063
20,AGGCAGCA,-0.0599
21,CTTCGACC,0.054
22,GCTTGGCC,-0.00234
